This is part of a sample that, as a whole, favours compounds with a hit. Of some 83,000 tested, about 20% had one in any assay.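 Cells were grown in 96-well plates and exposed to the test compound at a single concentration for 48 hours; results are reported as percent growth, with values below 10 considered active.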 Unmarked numbers belong to inactive results. Activity calls are given as the source filed them.
Test system: KM12 colon
Assay: NCI-60 one-dose screen, 48 h (100 = growth as untreated, 0 = no growth, -100 = all killed)
Conditions: 10 µM
Method: Growth inhibition of the KM12 human tumor cell line is measured as a screen for anti-cancer activity. Cells are grown in 96 well plates and exposed to the test compound for 48 hours. Compounds are tested at a single concentration, which is 10^-5 M for most compounds. The reported endpoint is percent growth (GI% or GIPRCNT), where numbers from 0 - 100% represent growth inhibition, and numbers from -100% - 0 represent cell death. For example, a value of 40 represents 60% growth inhibition. A value of 0 means no net growth occurred over the course of the experiment. A value of -40 indicates 40% of cells at the beginning of the experiment died by the end of the experiment. A value of -100 means all cells are dead at the end of the experiment.
NCI-60 Human Tumor Cell Lines Screen was performed using the standard one-dose NCI protocol, which is described in more detail at https://dtp.cancer.gov/discovery_development/nci-60/default.htm.
Compounds with GIPRCNT values below 10 were considered active. Activity score was based on GIPRCNT using the following formula: […]
Score is 0 for GIPRCNT values of 100 or above, 50 for GIPRCNT values of 0, and 100 for GIPRCNT values of -100.

SMILES | growth
Cc1cc2c(c(O)c1Br)-c1ncoc1C(=O)[C@]1(C)CC[C@H](C(C)C)[C@H]21 | 20%
COc1cccc(/C=C2\N=C(C)N(CCc3ccc(S(N)(=O)=O)cc3)C2=O)c1 | 104%
COC(=O)C(Cc1ccc(O)c(O)c1)NC(=O)C(CSC/C=C(\C)CCCC(C)CCCC(C)CCCC(C)C)NC(C)=O (stereo not given) | 16.4%
CCN1CCN(c2ccc(NC(=O)Nc3ccc(-c4cc(C(=O)NC(C)C)c5ncccc5n4)cc3)cc2C(F)(F)F)CC1 | -83.7% (active)
O=C(CSc1nnc(-c2c[nH]c3ccccc23)n1-c1ccccc1)Nc1ccc(C(=O)/C=C/c2ccccc2Cl)cc1 | 74.7%
CCCn1c(=O)c2[nH]c(-c3ccc(OCc4nc5ccccc5[nH]4)cc3)nc2n(CCC)c1=O | 63.8%
CCOC(=O)c1c(CSc2ccccc2)n(C)c2cc(CN(C)C)c(O)c(CN(C)C)c12 | 40.4%
COc1ccc2c3nc4cc(C)c(C)cc4nc3n(CCN(C)C)c2c1 | -18% (active)
CC(=O)NS(=O)(=O)c1ccc(NC(=O)CSC2=NC(c3ccccc3)C(C(C)=O)=C(C)N2)cc1 (stereo not given) | 104%
Cc1cc(C)nc(NS(=O)(=O)c2ccc(N/C(N)=N/c3nccc(-c4cccs4)n3)cc2)n1 | 96.9%
CCCn1c(=O)c2[nH]c(-c3ccc(OCc4nc5ccc(C#N)cc5[nH]4)cc3)nc2n(CCC)c1=O | 75.5%
COc1ccccc1[C@H]1C(C(=O)c2ccc(Cl)cc2)C2(N[C@@H]1c1ccccc1)C(=O)Nc1ccccc12 (stereo not given in full) | -13.5% (active)
CC1(C)CC[C@]2(C(=O)N3CCOCC3)CC[C@]3(C)C(=CC[C@@H]4[C@@]5(C)CC[C@H](NCO)C(C)(C)[C@@H]5CC[C@]43C)[C@H]2C1 | -90.5% (active)
CCN1CCN(Cc2ccc(NC(=O)c3cccc(-n4cc(-c5ccc(NC(C)=O)nc5)nn4)c3)cc2C(F)(F)F)CC1 | 22.9%
O=c1[nH]c2ccccc2cc1CSc1ccc(Nc2nccc(-c3ccc(C(F)(F)F)cc3)n2)cc1 | 46.8%
S=c1nc(-c2ccccc2)cc(-c2cc3ccccc3nc2Cl)[nH]1 | 64.2%
CCCSc1nc(NC2CC2)c(C#N)c(-c2ccc(OC)cc2)n1 | 107%
Cc1ccc(C(=O)N/C(=C2/OCCN2C)[P+](c2ccccc2)(c2ccccc2)c2ccccc2)cc1 | 55.4%
COc1ccc(/C(C)=N/N=C2C(=O)N(C)c3ccc(Br)cc32)cc1S(N)(=O)=O | 97.8%
C=CC(=O)Nc1nc(-c2cccc(NS(=O)(=O)c3cccc4c(N(C)C)cccc34)c2)cs1 | -44% (active)

SMILES | growth
O=C(c1ccc(O)cc1)C1[C@H](c2ccc(Br)cc2)[C@@H](c2ccccc2)NC12C(=O)Nc1ccc(Br)cc12 (stereo not given in full) | -24.7% (active)
CO[C@@H]1CSSC1Cn1nc(-c2ccc(Oc3ccccc3)cc2)c2c(N)ncnc21 (stereo not given in full) | 38%
CCOc1ccc(/C=N/NC(=O)Cn2nc(Cc3ccccc3)c3onc(C)c3c2=O)cc1 | 66.4%
CC(=C(c1ccc(OCCN2CCCCC2)cc1)c1ccc(OCCN2CCCCC2)cc1)c1ccccc1 | 24.4%
C#CCNC(=O)[C@]12CCC(C)(C)C[C@H]1C1=CC[C@@H]3[C@@](C)(CCC#N)[C@H](C(=C)C)CC[C@@]3(C)[C@]1(C)CC2 | 54.8%
CCCCCc1ccc(S(=O)(=O)Nc2cc(-c3csc(N(C)C(C)=O)n3)ccc2N2CCN(C)CC2)cc1 | 46.3%
COc1ccc2[nH]c(=O)c(CSc3cccc(N)c3)cc2c1 | 4.43% (active)
COc1ccc(-c2ccc(/C=N/NC(=O)c3[nH]c4ccc(Br)cc4c3-c3ccccc3)s2)cc1 | 85.5%
O=C(CNc1nc(-c2ccccc2)cs1)Nc1ccc([N+](=O)[O-])cc1Cl | 29.1%
C=C(C)[C@@H]1CC[C@]2(C(=O)OC)CC[C@]3(C)[C@H](CC[C@@H]4[C@@]5(C)CC[C@H](N)C(C)(C)[C@@H]5CC[C@]43C)[C@@H]12 | -82.3% (active)
Cc1ccc(CSc2nc(-c3ccc(F)cc3)c(C#N)c(=O)[nH]2)cc1 | 97%
Cc1ccc(/C=C/C(=O)c2ccc(S(=O)(=O)NCCNc3nc(Nc4ccc(F)cc4)nc(N(C)C)n3)cc2)cc1 | -53.8% (active)
COc1cc(/C=C/C(=O)c2ccc(F)cc2)ccc1Oc1nc(Nc2ccc(F)cc2)nc(N(C)C)n1 | 61%
COc1cccc(/C=N/NC(=O)c2ccc3nc(-c4ccc(Cl)cc4)[nH]c3c2)c1O | -85.2% (active)
Cc1ccc(C(=O)NCCCNc2nc(Nc3ccc(N4CCN(C)CC4)cc3)nc3ccsc23)cc1 | 37.2%
CC(=O)c1cc(C(=O)N2c3ccccc3Sc3ccccc32)n2ccc(C)cc12 | 28.3%
C=C1CCC2C3(C)COC(c4c(F)cccc4F)OC3CCC2(C)C1CC(O)C1=CCOC1=O (stereo not given) | 54.3%
COc1cc(/C=N/NC(=O)c2ccc3nc(-c4ccc(Cl)cc4)[nH]c3c2)cc(OC)c1OC | -33% (active)
CSc1nc(-c2cccc(C)c2)c2cc(-c3ccccc3)n(C)c2n1 | 6.5% (active)
COc1ccc(NC(=O)Nc2ccc(OCC(=O)N=Nc3c(O)[nH]c4ccc([N+](=O)[O-])cc34)cc2)cc1 | 18%

From PubChem BioAssay (NCI)
